# “And” between values parts separate entries of the source, which are not always exact repeats. Equal values may be shown once. Results filed as inconclusive are left out. A call without a number means that no potency is given here. The source holds several records for some structures; these can differ, active in one and inactive in another. The source made the active and inactive calls. The call rests on the fitted dose curve; in most records, active means well fitted activation curve with a large enough effect in the repeat runs; inconclusive means weak or mixed curves; inactive means flat fitted curve, though single readings scatter.
# Test: A CellTox Green Cytotoxicity Assay to monitor cytotoxicity in HEK293 cells - 32 hour (AID 1224881); further: nearly all actives have a fitted effect of over 40% in size
# Conditions: CellTox Green fluorescence; series mostly up to 76.8 µM
# From the text: National Center for Advancing Translational Sciences [NCATS]
# NIH Chemical Genomics Center [NCGC]
# U.S. Environmental Protection Agency [EPA]
# National Institutes of Environmental Health Sciences [NIEHS]
# National Toxicology Program [NTP]
# Cell-based models are critical for drug discovery. Determining the natural cytotoxic effects resulting from test compounds is an essential research activity. A CellTox Green Cytotoxicity Assay to monitor cytotoxicity in real time of continues cell culture during 40 hours of the compound treatment was used to screen Tox21 10K library compounds in Hek293 cells. CellTox Green Cytotoxicity Assay is a nonlytic, homogeneous, biofluorescent method to measure cytotoxicity in cell culture after experimental manipulation. The assay system uses a proprietary asymmetric cyanine dye that is excluded from viable cells but preferentially stains the dead cell's DNA. […] Viable cells produce no appreciable increases in fluorescence. Therefore, the fluorescence signal produced by the binding interaction with dead cell DNA is proportional to cytotoxicity.
# The mixture of Hek293 cell suspension and reagents were dispensed at 600cells/6 ul/well in 1536-well tissue culture treated black solid bottom plates using a Multidrop dispenser. After the assay plates were incubated at a 37 C/5% CO2 incubator for 5 hours, 23 nL of compounds dissolved in DMSO, positive and negative controls was transferred to the assay plate by a pintool work station. The plates were incubated at 37 C for 40 hours. The fluorescence intensity were measured at 0h, 8h, 16h, 24h, 32h and 40h time points using ViewLux plate reader during compound treatment.
# Potency means the concentration at half of the fitted maximal effect.
SMILES,Potency,cytotoxicity increase
COc1cc([C@H]2Oc3cc([C@H]4Oc5cc(O)cc(O)c5C(=O)[C@@H]4O)ccc3O[C@@H]2CO)ccc1O,inactive and 15.1 µM (active),
CC/C=C\C/C=C\C/C=C\CCCCCCCC(=O)O,inactive,
c1ccc2cc3ccccc3cc2c1,inactive,
NC[C@H](O)c1ccc(O)c(O)c1,inactive,
C[N+](C)(C)CCO,inactive,
CCCCCC=O,inactive,
CC[C@]12CCCN3CCc4c(n(c5ccccc45)[C@@](O)(C(=O)OC)C1)[C@@H]32,inactive,
CC1(C)O[C@@H]2C[C@H]3[C@@H]4C[C@H](F)C5=CC(=O)C=C[C@]5(C)[C@@]4(F)[C@@H](O)C[C@]3(C)[C@]2(C(=O)CO)O1,inactive,
CN1CCOCC1,inactive,
O=C(O)COCCN1CCN(C(c2ccccc2)c2ccc(Cl)cc2)CC1 (stereo not given),inactive,
C1CN(SSN2CCOCC2)CCO1,48.5 µM (active) and inactive,
c1ccc2c(c1)ccc1cc3c(ccc4ccccc43)cc12,inactive,
CC(C)(Oc1ccc(Cl)cc1)C(=O)O,inactive,
NCCOCCO,inactive,
Cc1cccc(Nc2ccccc2C(=O)O)c1C,inactive,
COc1ccc2nc(N)sc2c1,inactive,
CN(C)/N=N/c1nc[nH]c1C(N)=O,inactive,
c1ccc2c(c1)ccc1ncccc12,inactive,
O=C(O)CCCC(=O)O,inactive,
CCCN1C=CN(C)C1,inactive,

SMILES,Potency,cytotoxicity increase
CC(=O)[C@H]1CC[C@H]2[C@@H]3CC=C4C[C@@H](O)CC[C@]4(C)[C@H]3CC[C@]12C,inactive,
IC(I)I,inactive,
CN(C)C,inactive,
O=Cc1ccccc1C=O,inactive,
CCCCCC1C(=O)CCC1CC(=O)OC (stereo not given),inactive,
O=S1(=O)CCCO1,inactive,
OC[C@@H](O)[C@@H](O[C@@H]1O[C@H](CO)[C@H](O)[C@H](O)[C@H]1O)[C@H](O)[C@@H](O)CO,inactive,
CCCCCCC(C)O (stereo not given),inactive,
CC/C(=C(/CC)c1ccc(O)cc1)c1ccc(O)cc1,inactive,
O=[Se](O)O,39 µM (active),-8.61% [at 15.8 µM] (inactive)
ClC/C=C/CCl,inactive,
O=C1OC2(c3ccccc31)c1cc(I)c(O)c(I)c1Oc1c2cc(I)c(O)c1I,11.8 µM (active) [middle of 4 runs],
Oc1ccc(C(c2ccc(O)cc2)C(Cl)(Cl)Cl)cc1,inactive,
O=C(O)c1ccc(O)cc1,inactive,
CNC[C@H](O)c1ccc(O)c(O)c1,inactive,
CCc1cccc2c3c([nH]c12)C(CC)(CC(=O)O)OCC3 (stereo not given),inactive,
CC1(C)C(C=C(Cl)Cl)C1C(=O)OCc1cccc(Oc2ccccc2)c1 (stereo not given),inactive,
C=CCCCCCCCCCC,inactive,
C=C[Si](OCCOC)(OCCOC)OCCOC,inactive,
